PubChem BioAssay AID1159580 (chemical genetic matrix, 2015)
Where “and” joins values, the source holds several entries; their conditions need not be identical. Equal values may be shown once. Among all 5,500 compounds or so, about 2,000 (36%) were called active. Inconclusive results (about 18%) are left out. No stated cut-off is given here; in the data, active means normalized growth mostly below about 0.91 (no sharp cut-off); inconclusive means no clear call, values can overlap the other calls; inactive means mostly above about 0.92. The list shows a part of the results.

Assay: chemical genetic growth profiling, strain panel (AID 1159580);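 further: tested at 20 µM; growth read once vehicle control cultures reached saturation at 30 °C; 1 = growth at the plate median or of vehicle wells; lower values mean less growth of the strain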
Conditions: S. cerevisiae deletion strains, growth OD

Measured: normalized growth

COCCc1ccc(OCC(O)CNC(C)C)cc1 (stereo unspecified)
inactive: locus YAL013W, strain DEP1, active compounds read low 1.01 | locus YAL021C, strain ccr4, active compounds read low 1 | locus YAL026C, strain drs2, active compounds read low 1.01 | locus YAL030W, strain snc1, active compounds read low 0.988 | locus YAL040C, strain CLN3, active compounds read low 0.996 | locus YBL061C, strain skt5, active compounds read low 0.989 | locus YBR009C, strain hhf1, active compounds read low 0.998 | locus YBR021W, strain FUR4, active compounds read low 1.01 | locus YBR023C, strain chs3, active compounds read low 0.987 | locus YBR171W, strain sec66, active compounds read low 0.986 | locus YBR229C, strain ROT2, active compounds read low 1 | locus YBR231C, strain swc5, active compounds read low 1.01 | locus YBR279W, strain paf1, active compounds read low 1.01 | locus YCL011C, strain gbp2, active compounds read low 0.96 | locus YCL016C, strain dcc1, active compounds read low 0.966 | locus YCL029C, strain bik1, active compounds read low 1.03 | locus YCL061C, strain MRC1 (second series), active compounds read low 1 | locus YCL061C, strain MRC1, active compounds read low 0.997 | locus YCL069W, strain vba3, active compounds read low 0.992 | locus YCR088W, strain abp1, active compounds read low 1 | locus YDL005C, strain med2, active compounds read low 1 | locus YDL035C, strain GPR1, active compounds read low 0.997 | locus YDL040C, strain nat1, active compounds read low 1.01 | locus YDL074C, strain BRE1, active compounds read low 1.02 | locus YDL101C, strain DUN1, active compounds read low 1.02 | locus YDL134C, strain PPH21, active compounds read low 1 | locus YDL185W, strain tfp1, active compounds read low 1.01 | locus YDL192W, strain arf1, active compounds read low 1 | locus YDR001C, strain nth1, active compounds read low 0.979 | locus YDR069C, strain doa4, active compounds read low 0.991 | locus YDR101C, strain arx1, active compounds read low 1.01 | locus YDR137W, strain rgp1, active compounds read low 0.942 | locus YDR150W, strain NUM1, active compounds read low 1 and 0.986 | locus YDR159W, strain sac3, active compounds read low 1.02 | locus YDR162C, strain NBP2, active compounds read low 1 | locus YDR195W, strain ref2 0.998 | locus YDR297W, strain sur2, active compounds read low 1.02 | locus YDR318W, strain mcm21, active compounds read low 1.02 | locus YDR334W, strain swr1, active compounds read low 0.942 | locus YDR335W, strain msn5, active compounds read low 0.984 | locus YDR363W, strain ESC2, active compounds read low 1.02 | locus YDR388W, active compounds read low 1.02 | locus YDR392W, strain spt3, active compounds read low 0.944 | locus YDR502C, strain sam2, active compounds read low 0.997 | locus YEL003W, strain gim4, active compounds read low 0.996 | locus YEL037C, strain rad23, active compounds read low 0.989 | locus YEL061C, strain CIN8 (second series), active compounds read low 0.975 | locus YEL061C, strain CIN8, active compounds read low 1.01 | locus YER002W, strain NOP16, active compounds read low 0.993 | locus YER015W, strain faa2, active compounds read low 0.988 | locus YER016W, strain bim1, active compounds read low 0.999 | locus YER110C, active compounds read low 1.01 | locus YER111C, strain swi4, active compounds read low 1 | locus YER155C, strain BEM2 (second series), active compounds read low 1.02 | locus YER155C, strain BEM2, active compounds read low 1 | locus YER167W, strain BCK2, active compounds read low 0.981 | locus YFR010W, strain ubp6, active compounds read low 0.978 | locus YGL078C, strain dbp3, active compounds read low 1.01 | locus YGL086W, strain mad1, active compounds read low 1 | locus YGL167C, strain pmr1, active compounds read low 0.989 | locus YGL173C, strain kem1, active compounds read low 1 | locus YGL227W, strain vid30, active compounds read low 0.988 | locus YGL240W, strain doc1, active compounds read low 1.03 | locus YGL248W, strain PDE1, active compounds read low 1.01 | locus YGL253W, strain hxk2, active compounds read low 0.983 | locus YGR078C, strain PAC10, active compounds read low 1.02 | locus YGR135W, strain pre9, active compounds read low 1.01 | locus YGR229C, strain SMI1, active compounds read low 1.01 and 1.02 | locus YGR252W, strain gcn5, active compounds read low 0.978 | locus YHR013C, strain ard1, active compounds read low 0.956 | locus YHR027C, strain rpn1, active compounds read low 0.971 | locus YHR030C, strain SLT2, active compounds read low 1 and 1.06 | locus YHR079C, strain IRE1 (second series), active compounds read low 1.02 | locus YHR079C, strain IRE1, active compounds read low 1.07 | locus YHR094C, strain hxt1, active compounds read low 1.01 | locus YHR129C, strain ARP1, active compounds read low 1.01 | locus YHR142W, strain chs7, active compounds read low 0.943 | locus YHR200W, strain rpn10, active compounds read low 1.02 | locus YIL066C, strain RNR3, active compounds read low 1.01 | locus YIL073C, strain SPO22, active compounds read low 1.04 | locus YIL125W, strain kgd1, active compounds read low 1.01 | locus YIR030C, strain dcg1, active compounds read low 1.02 | locus YJL092W, strain hpr5, active compounds read low 0.988 | locus YJL095W, strain BCK1 (second series), active compounds read low 0.994 | locus YJL095W, strain BCK1, active compounds read low 1.03 and 1.04 | locus YJL115W, strain asf1, active compounds read low 0.964 | locus YJL129C, strain trk1, active compounds read low 1 | locus YJL134W, strain LCB3, active compounds read low 1 | locus YJL154C, strain vps35, active compounds read low 0.973 | locus YJL164C, strain tpk1, active compounds read low 1.01 | locus YJL166W, strain qcr8, active compounds read low 0.981 | locus YJL168C, strain set2, active compounds read low 1.03 | locus YJL187C, strain SWE1 (second series), active compounds read low 1.03 | locus YJL187C, strain SWE1, active compounds read low 1.04 | locus YJR043C, strain POL32, active compounds read low 1.01 | locus YJR066W, strain TOR1, active compounds read low 1.01
